hcDAF-12 act – H. contortus DAF-12 nuclear receptor activators, primary screen, cell-based, luminescence, HEK293, lit1-tk-luc reporter | HEK293 hcDAF-12 lit1-tk-luc reporter; 0% DMSO, 100% Δ7-dafachronic acid | activation, % at 6.8 µM | 370,000 compounds, 1.4% hits | AID 652067, 2013;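 active = activation above the mean of all tested compounds plus 3 SD, cut at about 5.5% in these data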;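 also: 100% = response to 3 µM Δ7-dafachronic acid high control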
hgDAF-12 ag – H. glycines DAF-12 receptor agonists, primary screen, cell-based, luminescence, HEK293, GAL4 fusion, UAS-luciferase | Nuclear hormone receptor DAF-12 (Heterodera glycines), GAL4 fusion | HEK293 GAL4-hgDAF12 UAS-luciferase reporter, agonist luminescence; normalized to butyrate control | activation, % at 6.8 µM | 370,000 compounds, 1.8% hits | AID 687014, 2013;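 active = activation above a cutoff set at the mean of all screened compounds plus 3 SD, cut at about 10% in these data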;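 also: 0% = DMSO wells and 100% = sodium butyrate wells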
DAX1 inh-1 – DAX1 (NR0B1) inhibitors, primary screen, cell-based, HEK293, Gal4-DAX1, luciferase luminescence | Nuclear receptor subfamily 0 group B member 1 (Homo sapiens), P51843 | HEK293 Gal4-DAX1 luciferase reporter | inhibition, % at 6.75 µM | 340,000 compounds, 0.99% hits | AID 504766, 2011;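 active = inhibition above the mean over all tested compounds plus 3 SD, cut at about 4.2% in these data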;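 also: 0% = DAX1-transfected cells with DMSO and 100% = empty-vector control cells with DMSO; inhibition shows as a rise in luminescence from relieved DAX1 repression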
DAX1 inh-2 – DAX1 (NR0B1) inhibitors on StAR promoter, primary screen, cell-based, luminescence, SF-1 (NR5A1), full-length DAX-1; HEK293T StAR-luciferase reporter, SF-1/DAX-1 repression relief; inhibition, % at 6.8 µM; 370,000 compounds, 1.1% hits;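 active = inhibition above the mean over all tested compounds plus 3 SD, cut at about 3.6% in these data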;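 also: 0% = DAX-1 cells with DMSO and 100% = cells lacking DAX-1 with DMSO; higher inhibition means more luminescence from relief of DAX-1 repression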
ssDAF-12 act – S. stercoralis DAF-12 nuclear receptor activators, primary screen, cell-based, luminescence, HEK293, GRIP1 co-expression, lit1-tk-luc | Nuclear hormone receptor DAF-12 (Strongyloides stercoralis) | HEK293 ssDAF-12/GRIP1 lit1-tk-luc reporter; % of 3 µM dafachronic acid response | activation, % at 6.8 µM | 370,000 compounds, 1% hits | AID 652126, 2013;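 active = activation above the mean over all tested compounds plus 3 SD, cut at about 0.9% in these data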;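 also: 0% = DMSO-only wells and 100% = 3 µM delta7-dafachronic acid wells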
LXRb hcDAF ctr – LXR agonists, Gal4 luciferase reporter, confirmation, counter-screen for hcDAF-12 agonist project, cell-based, luminescence, HEK293, H. contortus campaign | AID 743027, 2013 | activation, % at 6.8 µM | shares compounds with hcDAF-12 act | 3,400 tested, under 10 active | HEK293 Gal4-LXR tk-luc reporter, 24 h; normalized: DMSO 0%, positive control 100%;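 active = mean percent activation of the reporter above a cutoff set as the average over tested compounds plus their standard deviation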
Target sequence (P55055 whole entry, looked up, the tested form may be a part): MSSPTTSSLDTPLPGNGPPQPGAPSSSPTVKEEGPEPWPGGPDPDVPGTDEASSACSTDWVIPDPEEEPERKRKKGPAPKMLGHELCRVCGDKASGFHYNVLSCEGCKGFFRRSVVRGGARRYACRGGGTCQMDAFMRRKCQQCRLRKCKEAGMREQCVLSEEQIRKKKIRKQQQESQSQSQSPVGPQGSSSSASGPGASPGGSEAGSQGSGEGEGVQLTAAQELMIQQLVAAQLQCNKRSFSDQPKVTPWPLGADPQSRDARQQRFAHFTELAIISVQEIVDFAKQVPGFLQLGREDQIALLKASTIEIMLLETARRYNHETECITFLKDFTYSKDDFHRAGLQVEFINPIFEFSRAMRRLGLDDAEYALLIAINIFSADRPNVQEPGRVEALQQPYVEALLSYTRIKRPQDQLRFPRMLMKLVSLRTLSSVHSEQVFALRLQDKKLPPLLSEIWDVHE
hcDAF12 conf – H. contortus DAF-12 receptor agonists, confirmation, cell-based, luminescence, HEK293, lit1-tk-luc, triplicate. HEK293 hcDAF-12 lit1-tk-luc reporter; % of Δ7-dafachronic acid response. 3,400 compounds, 61% hits. shares compounds with hcDAF-12 act. activation, % at 6.8 µM;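 active = mean activation across triplicate tests above the threshold derived from the earlier primary screen, cut at about 5.5% in these data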;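 also: 0% = DMSO only wells and 100% = 3 µM Δ7-dafachronic acid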
Starred values were filed as active, the others as inactive; nt = no result shown. The list is not random: actives were taken first. Their share in the collection is about 4.1%.

SMILES	hcDAF-12 act	hgDAF-12 ag	DAX1 inh-1	DAX1 inh-2	ssDAF-12 act	LXRb hcDAF ctr	hcDAF12 conf
COc1ccc(CCNC(=O)C2CC(c3ccccc3[N+](=O)[O-])=NO2)cc1 (centres undefined)	7.6*	8	4	1	1.3*	1	6.6*
CN(C)c1nc(N)nc(-c2nc3ccccc3s2)n1	9.3*	11*	3	3	1.6*	2	16*
c1ccc(CCNc2nc3ccccc3n3nnnc23)cc1	1	2	1	0	-1	nt	nt
Cc1cccc(C2c3[nH]c4ccccc4c3CCN2C(=O)CN2CCOC2=O)n1 (centres undefined)	7.0*	-2	0	-1	0	0	6.1*
O=C(NCc1c(F)cccc1F)C1CCC(CNS(=O)(=O)c2cccc3cccnc23)CC1 (centres undefined)	-2	-3	nt	-1	-1	nt	nt
CC(c1ccccc1)c1nnc(NC(=O)Nc2ccccc2)s1 (centres undefined)	-1	3	-1	1	-1	nt	nt
Cc1cc(/C=C2\SC(=S)NC2=O)c(C)n1-c1ccccc1	13*	8	nt	2	1.6*	1	13*
Cn1c(CC(=O)Nc2ccccc2)nnc1SCC(=O)NC1=NCCS1	7.6*	1	0	0	-1	0	-1
NC(=O)c1ccccc1NC(=S)NC(=O)c1ccc(Br)o1	9.2*	7	3	1	0	0	5
C[N+]1=C(N)N[C@@]2(C=C3CCCCC3n3c(=O)n(-c4ccccc4)c(=O)n32)C1 (some centres undefined)	-1	-2	nt	-1	-1	nt	nt
COc1ccc(NS(=O)(=O)NC(=O)c2c(C)n(C)c3ccccc23)cc1	7.3*	6	-1	0	0	0	1
Cc1onc(C(=O)N2CCN(C(c3ccc(Cl)cc3)c3ccc(Cl)cc3)CC2)c1[N+](=O)[O-]	-1	-9	nt	nt	-1	nt	nt
N#C/C(=C/c1ccc([N+](=O)[O-])cc1)C(=O)Nc1ccccc1O	11*	6	3	0	0	0	5
COc1ccc(-n2c(SCC(=O)Nc3cccc4ccccc34)nnc2-c2ccco2)cc1	-1	1	nt	-1	-1	nt	nt
c1nc(NCC2CCCOC2)c2cc(-c3ccc4c(c3)OCO4)ccc2n1 (centres undefined)	3	2	nt	nt	0	nt	nt
Cc1ccc(CCNC(=O)C2CC(c3ccccc3[N+](=O)[O-])=NO2)cc1 (centres undefined)	2	2	1	0	0	nt	nt
CC(=O)Nc1c(-c2ccc3ccccc3c2)nc2ccccn12	7.6*	9	4.2*	2	1.9*	1	7.3*
CCn1c(SCC(=O)NN=Cc2cccc(OCc3ccccc3)c2)nnc1-c1ccc(OC)c(OC)c1	-2	-1	nt	-2	-2	nt	nt
CCN(C(=S)Nc1cc(S(=O)(=O)N2CCOCC2)ccc1Cl)c1cccc2ccccc12	6.8*	0	0	-1	1.2*	0	1
CC(=O)N[C@@H](Cc1ccc(O)cc1)CN1C(N)=NC[C@@H]1CC(C)C	6.8*	1	0	1	0	0	0
CCCCN(C(=O)c1cccc(S(=O)(=O)N2CCOCC2)c1)c1c(N)n(CCC)c(=O)[nH]c1=O	8.2*	2	3	0	-1	0	2
C[C@@H]1[C@@H](c2ccccc2)c2cc3ccccc3nc2C(=O)C[C@@H]1C(=O)N1CCCC1	-1	1	nt	0	-1	nt	nt
Cn1cc(/C=C2\SC(=S)N(NC(=O)c3cccc(Cl)c3)C2=O)c2ccccc21	-1	3	0	0	-1	nt	nt

Screening results from PubChem BioAssay.
